TGFb SMAD3 inh – TGF-b pathway inhibition; HepG2 CAGA-GFP TGF-b/SMAD3 reporter, GFP fluorescence, 18 h; TGF-beta stimulated, 500 pg/mL final; Potency, µM (highest dose often 46.1 µM), most hits filed as inhibitors; hit rate 1.2% among 410,000; AID 588855; further: nearly all actives have a fitted effect of over 65% in size
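Using HEPG2 CAGA-GFP reporter cells at 1000 cells/well, we pinned test compounds, stimulated with recombinant TGF-beta (500 pg/mL final) and measured total well GFP after 18 h.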
VP16 counter – counter-screen for ROR gamma inhibitors: Gal4-VP16 reporter; Potency, µM (doses to about 53.6 µM), usual class: inhibitors; AID 2546; Drosophila S2 Gal4-VP16 UAS-luciferase, luminescence, 20 h; hit rate 3.5% among 310,000;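 further: Gal4-VP16 expression switched on by copper sulfate through the metallothionein promoter; nearly all actives have a fitted effect of over 50% in size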
ATXN2 expr inh – reduces ATXN2 reporter expression in HEK-293 cells; Potency, µM (top dose mostly 57 µM), most hits filed as inhibitors; hit rate 0.72% among 360,000; AID 1745845; HEK-293 ATXN2-luciferase reporter, luminescence, 24 h; further: nearly all actives have a fitted effect of over 55% in size
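qHTS (up to 57 uM final) was run with 24 h compound exposure of reporter cells at 37 °C. Each well was multiplexed: SteadyGlo luminescence measured ATXN2-luciferase expression after a fluorogenic Gly-Phe-AFC viability readout (25 uM final).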
HepG2 tox – counter-screen for TGF-b inhibitors: cytotoxicity in HepG2 cells. HepG2 CAGA-GFP viability, ATP luminescence, 18 h. Potency, µM (top dose mostly 46.1 µM), most hits filed as cytotoxic. hit rate 0.76% among 410,000. AID 588856
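HepG2 CAGA-GFP cells (1000/well, DMEM with 1% FBS) received compound, then TGF-beta at 500 pg/mL final, and were incubated 18 hours at 37 degrees C. Viability was read by CellTiter-Glo luminescence. Media-only wells were set as complete cell-killing and DMSO as no toxicity.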
ATXN viability – reduces viability in counter-screen for ATXN expression inhibitors; S2 cells (HEK-293 line with an ATXN2-luciferase reporter) viability, CellTiter-Fluor protease fluorescence, 24 h; Potency, µM (highest dose often 56.7 µM), hits mostly cytotoxic; hit rate 0.49% among 400,000; AID 651635; further: nearly all actives have a fitted effect of over 40% in size
RORg inh – inhibitors of mouse ROR gamma transcriptional activity; hit rate 5.4% among 310,000; P51450; AID 2551; Potency, µM (doses to about 53.6 µM), actives largely listed as inhibitors; Drosophila S2 Gal4-RORgamma UAS-luciferase reporter, 20 h; further: nearly all actives have a fitted effect of over 60% in size
Target sequence (P51450 whole entry, looked up, the tested form may be a part): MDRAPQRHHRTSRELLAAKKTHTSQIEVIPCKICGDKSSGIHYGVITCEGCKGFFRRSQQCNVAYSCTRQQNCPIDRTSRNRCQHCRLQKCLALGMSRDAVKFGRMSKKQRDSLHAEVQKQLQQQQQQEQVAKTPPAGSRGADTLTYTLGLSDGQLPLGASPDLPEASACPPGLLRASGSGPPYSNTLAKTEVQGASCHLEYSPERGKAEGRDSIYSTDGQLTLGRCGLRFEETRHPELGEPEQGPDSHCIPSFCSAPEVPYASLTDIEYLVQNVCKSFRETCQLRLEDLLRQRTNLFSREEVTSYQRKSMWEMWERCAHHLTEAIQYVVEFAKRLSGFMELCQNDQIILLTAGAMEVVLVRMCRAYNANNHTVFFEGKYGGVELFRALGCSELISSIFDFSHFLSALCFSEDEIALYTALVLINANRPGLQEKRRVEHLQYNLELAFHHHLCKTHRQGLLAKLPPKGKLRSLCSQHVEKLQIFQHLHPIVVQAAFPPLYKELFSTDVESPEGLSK
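In this cell-based reporter format, copper sulfate (700 uM final) drives Gal4–ROR gamma fusion expression from a metallothionein promoter in Drosophila Schneider cells; compounds preincubated 1 hr, reporter read after 20 hr at ambient temperature.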
Of the large screens only hits and unclear results are named; the others gave an inactive call. Most compounds without a hit are left out; they make up all but 6.3% or so of the library. The call rests on the fitted dose curve; in most records, active means well fitted curve in the direction sought with a large enough effect; inconclusive means small, poorly fitted or top-dose-only effect, or another doubt; inactive means no such curve, though single readings can be large; an effect the other way counts as inactive or inconclusive.

CCOC(=O)N(C)c1ccc(C(O)(C(F)(F)F)C(F)(F)F)cc1	none
COC(=O)C1=C(C)N(CC2CC2)C(=O)N[C@H]1CCc1ccccc1	none (no result: TGFb SMAD3 inh, ATXN2 expr inh, HepG2 tox, ATXN viability)
Cc1ccc(/C=N/NC(=S)N2CCOCC2)cc1	TGFb SMAD3 inh inconclusive, VP16 counter 0.891µM, RORg inh 0.562µM
CCOC(=O)c1sc(NC(=S)NC(=O)c2ccc(OC)cc2)nc1C	VP16 counter 5µM, RORg inh 6.3µM
CSC(=S)N/N=C/c1ccc(Br)cc1	TGFb SMAD3 inh inconclusive, VP16 counter 1.8µM, RORg inh 0.32µM
Cc1ccc(Nc2nc(-c3ccccc3)cs2)nc1	VP16 counter inconclusive, RORg inh inconclusive (no result: ATXN2 expr inh, ATXN viability)
O=[N+]([O-])c1ccc(Nc2nc(N/N=C/c3cccc(F)c3)nc(N3CCCC3)n2)cc1	ATXN viability inconclusive, RORg inh inconclusive
Oc1ccc(N=Nc2ccccc2-c2nn[nH]n2)c(O)c1	ATXN viability inconclusive, RORg inh 16µM (no result: ATXN2 expr inh)
CS(=O)(=O)Oc1ccc2c(NC(N)=O)c(C(=O)c3ccc(Cl)cc3Cl)oc2c1	none (no result: TGFb SMAD3 inh, VP16 counter, HepG2 tox, ATXN viability, RORg inh)
O=C(CSc1cccc2cccnc12)N/N=C/c1ccc(O)cc1	none (no result: ATXN2 expr inh)
CCC1=NN2C(=N)/C(=C\c3cccn3-c3ccc(C)c(C)c3)C(=O)N=C2S1	RORg inh 28µM
O=C(CC1(O)C(=O)Nc2cc(Cl)cc(Cl)c21)c1ccncc1 (stereo not drawn)	TGFb SMAD3 inh inconclusive, ATXN2 expr inh inconclusive, ATXN viability 25µM
COc1ccc(CC(=O)n2c(CC#N)nc3ccccc32)cc1OC	VP16 counter inconclusive, RORg inh 11.2µM
Cc1cc(Cl)ccc1NC(=S)NCCCO	none
C/C(=N\NC(=S)NCc1ccccc1)c1ccc(C#N)cc1	VP16 counter 7.1µM, RORg inh 2.8µM
C/C(=N\NC(=O)c1nnn(-c2nonc2N)c1CN(C)c1ccccc1)c1ccccc1O	TGFb SMAD3 inh inconclusive, VP16 counter 3.98µM, ATXN2 expr inh inconclusive, RORg inh 1.58µM
S=C(Nc1cccc(Cl)c1)NC1CCCCC1	VP16 counter 10µM, RORg inh 3.5µM
CC(C)COc1nc2ccccc2c(=O)n1OCC(=O)O	none
Cc1cccc(C(O)c2ncc(-c3ccccc3F)[nH]2)c1C (stereo not drawn)	none (no result: VP16 counter, RORg inh)
CC(=O)Oc1cc2c(c(C)c1OC(C)=O)CC=C1[C@]3(C)CC[C@]4(C)CC[C@@](C)(C(=O)O)CC4[C@]3(C)CC[C@]12C (stereo partly drawn)	VP16 counter 11µM, RORg inh inconclusive (no result: TGFb SMAD3 inh, ATXN2 expr inh, HepG2 tox, ATXN viability)
COC(=O)c1ccc2nc(C3CCCCC3)c(CC(C)(C)C)n2c1	TGFb SMAD3 inh inconclusive, ATXN2 expr inh inconclusive, HepG2 tox 10µM (no result: VP16 counter, ATXN viability, RORg inh)
Cc1cccc(C(O)c2ncc(-c3ccc(Cl)cc3)[nH]2)c1C (stereo not drawn)	TGFb SMAD3 inh inconclusive, ATXN viability 22µM (no result: VP16 counter, RORg inh)
Cc1[nH]nc2c1C(c1ccc(-c3ccccc3C#N)o1)C(C#N)=C(N)O2 (stereo not drawn)	VP16 counter inconclusive, RORg inh 8.9µM
CCN1CCCC1CNCc1cc2c(OC)c(OC)c(OC)cc2nc1N(C)C (stereo not drawn)	none (no result: TGFb SMAD3 inh, VP16 counter, ATXN2 expr inh, HepG2 tox, RORg inh)
O=Cc1c[nH]c2ccccc12	none (no result: VP16 counter, ATXN2 expr inh, ATXN viability, RORg inh)
CN(C)CCNC(=O)/C(=C/c1ccc(-c2cccc([N+](=O)[O-])c2)o1)NC(=O)c1ccccc1	none
O=C(CCCCl)NC(=S)Nc1ccc(CN2CCOCC2)cc1	none
N#Cc1cnc(Nc2nc3ccccc3o2)nc1-c1ccccc1	VP16 counter 5µM, RORg inh 2.5µM
CCCCn1c(Cc2ccccc2)n[nH]c1=S	RORg inh inconclusive
O=C(C1CC1)N(CCc1ccccc1)Cc1nc2ccccc2c(=O)[nH]1	RORg inh inconclusive
C/C(=C\C(=O)c1ccc(C)cc1)Nc1cccc(O)c1	VP16 counter 3.5µM, RORg inh 6.3µM
COC(=O)c1sc(NC(=S)NC(=O)c2ccccc2C)nc1C	VP16 counter 16µM, RORg inh 6.3µM
CN(C(=O)c1cc(-c2ccccc2O)on1)c1ccccc1	none (no result: VP16 counter, RORg inh)
CCOc1ccc(-n2cc(-c3ccccc3)c3c(=S)nc[nH]c32)cc1	TGFb SMAD3 inh inconclusive, VP16 counter 1.1µM, ATXN viability inconclusive, RORg inh 1µM (no result: ATXN2 expr inh)
O=C(c1cc(-c2ccc(Br)cc2)n[nH]1)N1CCN(S(=O)(=O)c2ccc(Br)cc2)CC1	none (no result: VP16 counter, ATXN2 expr inh, ATXN viability, RORg inh)
COc1ccc(Cn2ccc3nc(C)c(C(=O)N4CCN(c5cc(C)ccc5C)CC4)cc3c2=O)cc1	TGFb SMAD3 inh 16µM, ATXN2 expr inh inconclusive, ATXN viability inconclusive (no result: VP16 counter, RORg inh)
C/C(=N\NC(=O)CCCNc1ccc(C)cc1)c1ccccn1	VP16 counter 12.6µM, ATXN2 expr inh 28.2µM, RORg inh 2.24µM
CCN(CC)S(=O)(=O)c1cc([N+](=O)[O-])ccc1NNC(=O)Nc1ccc(Cl)c(Cl)c1	TGFb SMAD3 inh 7.08µM, VP16 counter inconclusive, ATXN2 expr inh inconclusive (no result: ATXN viability)
C/C(=N\NC(=O)c1nnn(-c2nonc2N)c1CN1CCCCC1)c1ccccc1O	VP16 counter inconclusive, RORg inh 6.31µM
COc1ccc(S(=O)(=O)N2CCN(C(=O)c3cc(-c4ccc(Br)cc4)n[nH]3)CC2)cc1OC	TGFb SMAD3 inh inconclusive, VP16 counter 13µM, ATXN2 expr inh inconclusive, RORg inh inconclusive
O=C(NCCN1CCOCC1)c1cnn(-c2ncc3c(n2)-c2ccccc2CC3)c1C1CC1	none (no result: TGFb SMAD3 inh, VP16 counter, ATXN2 expr inh, HepG2 tox, RORg inh)
CC(NC(=O)Cc1ccc(NC(=O)N2CCCCc3ccccc32)cc1)c1ccccc1 (stereo not drawn)	ATXN viability inconclusive (no result: VP16 counter, RORg inh)
C=C1C(=O)O[C@H]2C[C@H]1[C@@H](OC(C)=O)C/C(C)=C/CC/C(C)=C\CC[C@]2(C)O	TGFb SMAD3 inh 3.16µM, ATXN2 expr inh 5.62µM, ATXN viability 7.94µM (no result: VP16 counter, RORg inh)
COc1ccccc1CCC(=O)Nc1nc2ccccc2[nH]1	VP16 counter inconclusive, ATXN viability inconclusive, RORg inh inconclusive
CCOC(=O)c1cc2c(=O)n3ccccc3nc2n(C(C)C)c1=NC(=O)c1cc2ccccc2o1	none (no result: VP16 counter, RORg inh)
COc1ccc(C(=O)N2CCC(c3nc4ccccc4s3)CC2)cc1Cl	TGFb SMAD3 inh 8.9µM, ATXN2 expr inh inconclusive, ATXN viability inconclusive (no result: VP16 counter, RORg inh)
CCN(CC)c1ccc(/C=N/NC(=S)NC)c(O)c1	TGFb SMAD3 inh inconclusive, VP16 counter 1.78µM, ATXN2 expr inh inconclusive, ATXN viability inconclusive, RORg inh 0.794µM
CCn1c(=S)[nH]c2scc(-c3cccs3)c2c1=O	TGFb SMAD3 inh inconclusive, VP16 counter 3.2µM, RORg inh 0.71µM
S=C(NCc1ccco1)Nc1cc(-c2ccccc2)[nH]n1	VP16 counter inconclusive, RORg inh 6.3µM
CCc1cccc(NC(=O)c2cc3c(=O)oc4ccc(C)cc4c3s2)c1	none (no result: VP16 counter, RORg inh)
CCc1ccc(-n2c(Cn3nc(C(F)(F)F)cc3C)n[nH]c2=S)cc1	VP16 counter inconclusive, RORg inh 3.98µM
Cn1cc(C[C@@H](N)C(=O)O)c2ccccc21	none (no result: TGFb SMAD3 inh, VP16 counter, HepG2 tox, ATXN viability, RORg inh)
CC(=O)c1c(C)[nH]c(C(=O)CSc2nc3ccccc3n2C)c1C	VP16 counter inconclusive
O=C(O)C1CC(=O)N(c2ccc(OCc3ccccc3Cl)cc2)C1 (stereo not drawn)	VP16 counter inconclusive, RORg inh 14µM

High-throughput results from PubChem BioAssay.
